In this experiment the test system is PglD UDP-4-amino-sugar N-acetyltransferase (Campylobacter jejuni). The experiment can be described thus: PglD acetyltransferase inhibitors, confirmation, biochemical, DTNB absorbance, single point, cherry-picked samples (AID 743156).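 Further: initial rate of CoA release by acetyl transfer from AcCoA to the UDP-4-amino sugar; 0% = median of neutral control wells and 100% = median of positive control wells.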 The note with it: Purified C. jejuni PglD, DTNB absorbance 412 nm; at 20 µM; active compounds read high.

The list shows a part of the results. A number with no mark means an inactive call.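 How the source made its calls: active means mean inhibition across replicates of at least 20% with every single replicate also at 20% or more; inconclusive means mean inhibition at least 20% but some replicate falls below 20%; inactive means mean inhibition under 20% and not all replicates reach it.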

Usually inhibition stands for the drop in the measured response relative to a control, in per cent. For the molecule `c1ccc2sc(N3CCNCC3)nc2c1`, the inhibition is 8.98%.

These data come from PubChem BioAssay AID743156 (Broad Institute, 2013).
